Mtb FBA inh = inhibits M. tuberculosis FBA enzyme; inhibition, % at 1 µM; purified M. tuberculosis FBA, fluorescence read-out; 360,000 tested, 2.3% active; in the data active = inhibition above about 27%;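 note: 0% = vehicle and 100% = reference inhibitor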
Target sequence (P9WQA3 whole entry, looked up): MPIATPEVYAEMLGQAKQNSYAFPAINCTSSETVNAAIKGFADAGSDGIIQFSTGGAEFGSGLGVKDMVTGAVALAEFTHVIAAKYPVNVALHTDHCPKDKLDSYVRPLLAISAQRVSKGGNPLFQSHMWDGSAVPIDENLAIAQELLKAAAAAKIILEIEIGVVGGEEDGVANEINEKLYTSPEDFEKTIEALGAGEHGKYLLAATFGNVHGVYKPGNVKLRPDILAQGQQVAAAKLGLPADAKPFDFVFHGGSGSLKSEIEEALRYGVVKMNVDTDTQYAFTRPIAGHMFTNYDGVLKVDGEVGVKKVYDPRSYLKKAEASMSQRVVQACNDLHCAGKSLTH
GDH-TPI inh = GDH-TPI coupled enzyme inhibition counter-screen; GDH-TPI coupled enzyme counterscreen, NADH absorbance; inhibition, % at 4.8 µM; 360,000 tested, 1.2% active; in the data active = inhibition above about 30%;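 note: 0% = DMSO wells and 100% = wells lacking the enzyme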
Y pestis TopoI = inhibitors of Yersinia pestis topoisomerase I. Y. pestis Topo-I cleavage product accumulation, plate reader. activity, % at 10 µM. 360,000 tested, 0.064% active; in the data active = activity above about 50%, passing the limit was not always enough
PrP UTR inh = suppresses PrP 5' UTR mRNA reporter expression | cell-based PrP 5' UTR mRNA reporter, plate reader | inhibition, % (test concentration not listed) | 340,000 tested, 0.35% active; in the data active = inhibition above about 52%; note: 0 = median of the neutral control wells
PrPC surface inh = reduces human prion protein on the cell surface. inhibition, % at 13.8 µM. P04156. AID 720596. 370,000 tested, 0.43% active. cell surface PrPC, TR-FRET read-out; in the data active = inhibition above about 24%; note: 0% = median of the test wells and 100% = reference compound wells
Mtb hypoxia inh = Mtb hypoxia fluorescent reporter inhibition | M. tuberculosis hypoxia-regulated fluorescent reporter, fluorescence | fluorescence inhibition, % (concentration not given with the values) | 300,000 tested, 0.1% active; in the data active = fluorescence inhibition mostly above about 23%, no sharp cut-off; inactive = mostly below about 17%
Numbers without * were called inactive. Rows were chosen to be rich in hits. Some 3.8% of all compounds tested hit in one or more screens of this group.

For CCN1C(=O)C2C(c3ccc(-c4cccc(Cl)c4)cc3)N3CCC[C@@]3(C(=O)OC)C2C1=O (stereo partly specified) the results were Mtb hypoxia inh 6.
`CCOc1ccc(-c2c(C(=O)NN=Cc3ccncc3)nnn2-c2nonc2N)cc1` gave Mtb hypoxia inh 6.
ON=C(c1ccc(F)cc1)C1CC1c1c(F)cccc1Cl (stereo unspecified) was read as Mtb hypoxia inh 10.
Screening Cc1c(/C=N/NC(=O)c2ccccc2O)c2ccccn2c1C(=O)c1ccc(F)cc1 returned Mtb FBA inh 5, GDH-TPI inh 15, Y pestis TopoI -3, PrP UTR inh -13 and PrPC surface inh -4.
For O=C(Nc1ccc(O)cc1)/C(=C\C=C\c1ccccc1)NC(=O)c1ccccc1 the results were Mtb FBA inh 1, GDH-TPI inh 74*, Y pestis TopoI 2, PrPC surface inh 3 and Mtb hypoxia inh -2.
Screening CCOC(=O)c1cc(=O)nc(N)s1 returned Mtb FBA inh 1, GDH-TPI inh 4, Y pestis TopoI 6 and PrPC surface inh 5.
`COC1=CC2(O)CCCC2=CC1=O` (stereo unspecified) gave Mtb FBA inh 150*, GDH-TPI inh 0, Y pestis TopoI -9, PrP UTR inh -1 and PrPC surface inh 3.
COc1cc2c(cc1OC)C1=C(C#N)CCC(=NS(=O)(=O)c3ccccc3)N1CC2 was read as Mtb hypoxia inh -4.
O=C(N/N=C/c1ccc(N2CCOCC2)cc1)c1ccccn1 was read as Mtb FBA inh 3, GDH-TPI inh 67*, Y pestis TopoI -4, PrP UTR inh -68 and PrPC surface inh 1.
O=C(O)c1ccc(-n2cccc2/C=C2/NC(=O)N(c3ccccc3)C2=O)cc1 was read as Mtb FBA inh 0, GDH-TPI inh 32*, Y pestis TopoI -10, PrP UTR inh -24, PrPC surface inh -5 and Mtb hypoxia inh 9.
`NC(=O)c1cc2cc(Br)ccc2oc1=NNC(=O)c1cccc(F)c1` gave Mtb hypoxia inh -9.
CC1=CC(c2ccc(Cl)cc2)n2nc(NC(=O)CCC(=O)O)nc2N1 (stereo unspecified) was read as Mtb FBA inh 115*, GDH-TPI inh 4, Y pestis TopoI 6, PrP UTR inh -20, PrPC surface inh -5 and Mtb hypoxia inh -1.
For CCOC(=O)c1cccc(-n2cccc2/C=C2\NC(=O)N(CC(=O)O)C2=O)c1 the results were Mtb FBA inh 0, GDH-TPI inh 31*, Y pestis TopoI 15, PrP UTR inh -10 and PrPC surface inh -6.
Screening CCC1=C(OC(=O)N(CC)CC)N2C(=O)OC(=NCC(=O)OC)[C@]2(C)C2C1=CCC1C(=O)N(C)C(=O)C12 (stereo partly specified) returned Mtb hypoxia inh 2.
For COc1cccc(C=NN(C)C2=NS(=O)(=O)c3ccccc32)c1O the results were Mtb hypoxia inh -4.
`Cn1c2ccccc2c2cc(/C=C(\NC(=O)c3ccccc3)C(=O)O)ccc21` gave Mtb FBA inh -3, GDH-TPI inh 35*, Y pestis TopoI -6, PrP UTR inh 0, PrPC surface inh 3 and Mtb hypoxia inh -14.
For CC1COC(=O)C(Cc2ccc(F)cc2)CC=CCC(CC(=O)NCCO)C(=O)N1 (stereo unspecified) the results were Mtb hypoxia inh 1.
Screening COc1cc(C=NN2CCOCC2)ccc1OC(=O)c1ccco1 returned Mtb hypoxia inh 16.
Screening CCN(CC)c1nc2c(s1)C(=O)CC(C)(C)C2 returned Mtb FBA inh -2, GDH-TPI inh 35*, Y pestis TopoI -8, PrP UTR inh -23, PrPC surface inh 11 and Mtb hypoxia inh 13.
For NS(=O)(=O)c1ccc(CNC(=O)/C=C/c2ccccc2)cc1 the results were Mtb FBA inh 3, GDH-TPI inh -2, Y pestis TopoI 3, PrP UTR inh -19 and PrPC surface inh -4.
CN(C)CCOc1nc(-c2ccccc2)nc2c1oc1ccccc12 was read as Mtb FBA inh -1, GDH-TPI inh -4, Y pestis TopoI -7, PrP UTR inh -51, PrPC surface inh 7 and Mtb hypoxia inh 41*.
For COc1ccc(S(=O)(=O)Nc2cccc3c2OC(CN(C)C(=O)Nc2c(C)noc2C)C(C)CN(C(C)CO)C3=O)cc1 (stereo unspecified) the results were Mtb hypoxia inh 6.
`Cc1cc[n+](-c2[nH]c(=O)sc2/C=N/N=C(\[O-])c2ccncc2)cc1C` gave Mtb FBA inh -4, GDH-TPI inh 35*, Y pestis TopoI 3, PrP UTR inh -13 and PrPC surface inh -15.
For CCOc1ccc(C(=O)NCCCN2CCOCC2)cc1OCC the results were Mtb FBA inh active, GDH-TPI inh 2, Y pestis TopoI 5, PrP UTR inh -4, PrPC surface inh -7 and Mtb hypoxia inh 6.
Screening c1ccc(-c2ncc3ccccn23)cc1 returned Mtb FBA inh 19, GDH-TPI inh 3, Y pestis TopoI -3, PrP UTR inh -17, PrPC surface inh -6 and Mtb hypoxia inh 0.
Screening COc1ccccc1OCc1nnc(SCC(=O)Nc2nnc(C3CC3)s2)n1C returned Mtb FBA inh 175*, GDH-TPI inh -1, Y pestis TopoI 9, PrP UTR inh -20, PrPC surface inh 1 and Mtb hypoxia inh 3.
Cc1ccc(NNC(=O)C(O)(c2cccc(C(F)(F)F)c2)c2cccc(C(F)(F)F)c2)cc1 was read as Mtb FBA inh -2, GDH-TPI inh 2, Y pestis TopoI -11, PrP UTR inh -26, PrPC surface inh 24 and Mtb hypoxia inh 11.
Screening Cc1cccc(C)c1OCc1cc(C(=O)N2CCC(C3CCCCC3)C2)no1 (stereo unspecified) returned Mtb FBA inh 1, GDH-TPI inh -8, Y pestis TopoI 55*, PrP UTR inh -68, PrPC surface inh 0 and Mtb hypoxia inh 6.
`Cn1c(=O)c2cc(NC(=O)CCc3cccnc3)ccc2n1Cc1ccc(F)cc1` gave Mtb FBA inh 175*, GDH-TPI inh 8, Y pestis TopoI -4 and PrPC surface inh -4.
Screening CC[C@@H](NS(=O)(=O)c1ccc(C)cc1)C(=O)Oc1ccc2c3c(c(=O)oc2c1)CCC3 returned Mtb FBA inh active, GDH-TPI inh 4, Y pestis TopoI 34, PrP UTR inh -10 and PrPC surface inh 5.
CC(C)CC(NC(=O)OC(C)(C)C)C(=O)NC(CO)C(O)C1CC1C(=O)N1CCCC1 (stereo unspecified) was read as Mtb hypoxia inh 6.
For CC[n+]1c(/C=C/N(C)c2ccccc2)oc2ccccc21 the results were Mtb FBA inh -1, GDH-TPI inh 68*, Y pestis TopoI -2, PrP UTR inh -20, PrPC surface inh 11 and Mtb hypoxia inh 2.
Screening CCC(C)C(NS(=O)(=O)c1ccc(C)cc1)C(=O)Oc1ccc2c3c(c(=O)oc2c1)CCC3 (stereo unspecified) returned Mtb FBA inh 37*, GDH-TPI inh 4, Y pestis TopoI 31, PrP UTR inh -13, PrPC surface inh 0 and Mtb hypoxia inh -5.

Compound activity (PubChem)
